From PubChem BioAssay (NCI) come the findings set out here.

Each structure is given as a SMILES string. The panel holds about 83,000 compounds, 20% with a hit somewhere; the sample as a whole holds those more often.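 Percent growth is the endpoint: 0 to 100 indicates growth inhibition (40 means 60% inhibition), 0 means no net growth, and negative values indicate cell death.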 Unmarked numbers belong to inactive results. Calls of active or inactive are those of the source. How the source made its calls: active means growth percent below 10; inactive means the rest.

This assay concerns SW-620 colon. The assay can be described thus: NCI-60 one-dose screen, 48 h (100 = growth as untreated, 0 = no growth, -100 = all killed). The settings on record: 10 µM unless noted.
On to `COc1ccc(-c2oc3cc(O)c(OC)c(O)c3c(=O)c2OC)cc1O`, for which the growth is 19.2%.
Regarding `c1ccc(-c2nnc(Nc3nnc(-c4ccccc4)s3)s2)cc1`, the growth is 98%.
For `CCN1CCN(c2cc(-c3cn[nH]c3-c3cc(C)cc(OC)c3)nc(-c3cccnc3)n2)CC1`, the growth was 82.6%.
Regarding `CCCn1cnc2c1c(=O)n(CCCCC(C)=O)c(=O)n2C`, the growth is 97.7%.
The value for `O=C1C2C3C=CC(O3)C2C(=O)N1Nc1ccccc1` (configuration not stated) was 108%; that for `O=C(Nc1ccncc1)C(=O)c1cn(S(=O)(=O)c2cccc(F)c2)c2ccccc12` was 21.7%; that for `COc1ccc(-c2csc(NC(=O)c3cc(OC)c(OC)c(OC)c3)n2)cc1` was 102%.
For `CCC1=C(c2ccc(OC)cc2)C(C)(C)Oc2cc(O)c(CN3CCCC3)cc21`, the growth was 89.7%.
Regarding `CCOc1nc(-c2ccccc2)cc2c(O)c(-c3nnco3)[nH]c(=O)c12`, the growth is 32.2%.
In the case of `C=C1CC[C@@H]2[C@](C)(COC(C)=O)[C@H](OC(C)=O)CC[C@@]2(C)[C@@H]1CC(Nc1ccc(S(=O)(=O)Nc2cc(C)on2)cc1)C1=CCOC1=O` (some centres not stated) it was 14.7%.
Take `COc1ccc(C2=NN(C(=O)c3cc(OC)c(OC)c(OC)c3)C(c3ccc(C#N)cc3)C2)cc1OC` (configuration not stated): the growth was 16.1%.
`O=C1/C(=N/O)CCc2ccccc21`: the growth was 95%.
With `O=C(/C=C/c1cccnc1)NCCCCC1CCCN(C(=O)c2ccccc2)C1` (configuration not stated), the growth was 25.5%.
In the case of `COc1ccc(Nc2ccnc(NCCCNc3ccnc4cc(Cl)ccc34)n2)cc1` it was -48.7% (active).
In the case of `COc1ccc2nc(NC(=O)c3cc(-c4ccc(F)cc4)n4nc(-c5ccccc5)cc4n3)sc2c1` it was 94.7%; in that of `COc1cc(/C=C/C(=O)N2CCN(C(=O)/C=C/c3ccccc3)CC2)cc(OC)c1OC`, 109%; in that of `O=C1C[C@@H]2/C(=C(O)\C=C\c3ccccc3)C(=O)C=C[C@@H]2O1`, -33.2% (active).
With `COc1cc(/C=C/c2nnc(-c3cc(-c4ccccc4)n[nH]3)o2)cc(OC)c1OC`, the growth is 115%.
Regarding `O=[N+]([O-])c1ccc2c(c1)S(=O)c1cc([N+](=O)[O-])ccc1N2`, the growth was 95.8%.
For `C/C(=C\CCc1ccoc1)CC/C=C(\C)CCCN1CCC(CO)CC1`, the growth was 18.2%.
In the case of `O=C1/C(=C/c2ccc([N+](=O)[O-])o2)Oc2ccc(Cl)cc21` it was -78.7% (active); in that of `COc1cc(C2NC(c3ccc(Cl)cc3)C(C)/C(=N/NC(N)=S)C2C)cc(OC)c1OC` (configuration not stated), 106%.
With `CCC(CC)NCCCCCNc1cc(OC)cc2cccnc12`, the growth was 95.4%.
The value for `CCOc1nc(-c2ccccc2)cc2c(O)c(C(=O)n3nc(C)cc3C)[nH]c(=O)c12` was 115%.
In the case of `O=C(/C(=N/O)S(=O)(=O)c1ccccc1)c1cccs1` it was 117%; in that of `COc1cc(C2NC(c3ccc(Cl)cc3)C(C)C(=NC(=O)c3cnccn3)C2C)cc(OC)c1OC` (configuration not stated), 114%; in that of `COc1ccc2c(c1)C(=O)/C(=C/c1ccc([N+](=O)[O-])s1)O2`, -69.7% (active).
In the case of `COc1cc(C(=O)/C=C/c2cccnc2Nc2ccccc2)cc(OC)c1OC` it was -84% (active); in that of `CCCCn1c(Cc2ccc(Cl)cc2)nc2cc(OC)c(OC)cc2c1=O`, 95.6%.
Turning to `OCCOc1c(Cl)cc(Cl)cc1Cl`, the growth is 98.7%.
On to `COc1ccc2nc3cc(Cl)ccc3c(N3CCN(c4ccnc(Nc5ccc(F)cc5)n4)CC3)c2c1`, for which the growth is 89.2%.
In the case of `COc1ccc(-c2cc(Cc3cccs3)c(=O)n(Cn3ccc4ccccc43)n2)cc1` it was 114%; in that of `CCc1[nH]nc(-c2ccc(OC)cc2)c1-c1ccccc1OCCN(CC)CC`, 104%; in that of `COc1ccc(-c2cc(C(=O)Nc3nc4cc(C)c(C)cc4s3)nc3cc(-c4ccccc4)nn23)cc1OC`, 47.3%.
Consider `Nc1ccc2c3c(cccc13)-c1ccccc1-2`, for which the growth is 102%.
The value for `COc1cccc(-c2nnc(N)o2)c1` was 103%.
In the case of `COc1cc2c(cc1OCCCOc1ccc(-c3cc4ccccc4c4ccccc34)cc1)N=C[C@@H]1CCCN1C2=O` it was -43.8% (active).
